DT40 TDP1 no CPT: qHTS for Inhibitors of human tyrosyl-DNA phosphodiesterase 1 (TDP1): qHTS in cells in absence of CPT; DT40 Tdp1-/- hTDP1 cells, no CPT, ATP luminescence, 48 h; Potency, µM (titrated, usually from 46.2 µM), without a hit: at the highest dose activity change, negative = growth inhibition, usual class: inhibitors; 420,000 compounds, 15% hits; also: potency is read from the fitted curve at half-maximal effect; % is scaled to controls: 0 for no effect and ±100 for the full control effect; nearly all actives have a fitted effect of over 55% in size
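Compound effects on proliferation are scored in DT40 Tdp1-/-;hTDP1 cells in the absence of CPT. ATP levels (CellTiter-Glo luminescence) are recorded after a ≥48 hr, 37 °C incubation.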
HepG2 viability: qHTS for Inhibitors of TGF-b: Cytotox Counterscreen; HepG2 CAGA-GFP viability, ATP luminescence, 18 h; Potency, µM (titrated, usually from 46.1 µM), inactives show at the top dose activity change, negative = cytotoxicity, usual class: cytotoxic; 410,000 compounds, 0.76% hits; AID 588856, 2011; also: potency is read from the fitted curve at half-maximal effect
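CellTiter-Glo luminescence gave cytotoxicity after 18 hours at 37 degrees C. The cells were HepG2 CAGA-GFP in 1% FBS DMEM, stimulated with 500 pg/mL TGF-beta after compound addition. %Activity was normalised to no-cell wells (complete cell-killing) and DMSO (no toxicity), and curves were fitted and classified.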
IL-1B inflam inh: qHTS for Inhibitors of Inflammasome Signaling: IL-1-beta AlphaLISA Primary Screen; THP-1 LPS/ATP IL-1B secretion, AlphaLISA, 16 h; active compounds read low; activity change, % at 57.5 µM; 360,000 compounds, 4.7% hits; AID 743279, 2014; in the data active = activity change below about -50%; inconclusive = mostly about -30% to -49%; also: % is scaled to controls: 0 for no effect and ±100 for the full control effect
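THP-1 cells pretreated 1 hr with compounds (up to 57.5 uM final), then stimulated with LPS (250 ng/mL final) plus ATP (1.25 mM final); secreted IL-1B measured by AlphaLISA after 16 hr, decreased signal indicating inhibition.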
DT40 TDP1 CPT: qHTS for Inhibitors of human tyrosyl-DNA phosphodiesterase 1 (TDP1): qHTS in cells in presence of CPT; chicken DT40 Tdp1-/-;hTDP1 cells + 20 nM CPT, ATP luminescence, 48 h; 420,000 compounds, 12% hits; AID 686979, 2013; Potency, µM (highest dose often 46.2 µM), for the others: at the top dose activity change, negative = growth inhibition, actives largely listed as inhibitors; also: potency is read from the fitted curve at half-maximal effect; % is scaled to controls: 0 for no effect and ±100 for the full control effect; nearly all actives have a fitted effect of over 55% in size
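Chicken DT40 Tdp1-/- cells complemented with human TDP1, 400 cells/well, exposed to compounds plus 20 nM camptothecin for at least 48 h at 37 C; viability read as ATP content by CellTiter-Glo luminescence.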
S-ASM inh: Inhibitors of Secretory Acid Sphingomyelinase (S-ASM): qHTS; 340,000 compounds, 0.006% hits; AID 504937, 2011; placental ASM, HMU-PC fluorogenic substrate, 60 min; Sphingomyelin phosphodiesterase (Homo sapiens), P17405; Potency, µM (titrated, usually from 57.5 µM), without a hit: at the top dose activity change, negative = inhibition, usual class: inhibitors; also: potency is read from the fitted curve at half-maximal effect
Target sequence (P17405 47-631 limits assumed): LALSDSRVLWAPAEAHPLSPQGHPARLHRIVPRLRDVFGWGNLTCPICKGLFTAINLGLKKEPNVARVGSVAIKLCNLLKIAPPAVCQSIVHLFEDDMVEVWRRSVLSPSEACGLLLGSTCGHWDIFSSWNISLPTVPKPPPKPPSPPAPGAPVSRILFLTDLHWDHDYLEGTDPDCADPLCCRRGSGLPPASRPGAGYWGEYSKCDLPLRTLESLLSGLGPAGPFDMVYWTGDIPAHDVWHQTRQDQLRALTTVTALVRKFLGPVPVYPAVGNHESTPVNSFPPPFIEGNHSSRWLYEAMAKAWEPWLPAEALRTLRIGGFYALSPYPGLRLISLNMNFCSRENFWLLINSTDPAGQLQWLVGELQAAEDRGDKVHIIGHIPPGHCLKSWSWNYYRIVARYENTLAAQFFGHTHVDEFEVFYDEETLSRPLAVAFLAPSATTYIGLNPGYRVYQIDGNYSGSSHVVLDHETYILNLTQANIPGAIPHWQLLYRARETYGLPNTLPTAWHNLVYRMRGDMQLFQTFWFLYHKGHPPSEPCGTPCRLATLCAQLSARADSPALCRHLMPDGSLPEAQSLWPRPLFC
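Fluorogenic HMU-PC substrate (9 uM final) is turned over by placental ASM in 60 min at 37 C after a 10 min compound preincubation. Reaction ended by alkaline stop (pH 10), with fluorescence read at 386/447 nm.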
TGFb inhibitor: qHTS for Inhibitors of TGF-b; 410,000 compounds, 1.2% hits; Potency, µM (titrated, usually from 46.1 µM), for inactives: at the highest dose activity, negative = inhibition, hits mostly inhibitors; HepG2 CAGA-GFP TGF-b/SMAD3 reporter, GFP fluorescence, 18 h; TGF-beta stimulated, 500 pg/mL final; also: potency is read from the fitted curve at half-maximal effect; % is scaled to controls: 0 for no effect and ±100 for the full control effect; nearly all actives have a fitted effect of over 65% in size
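TGF-beta reporter screen: HEPG2 CAGA-GFP, 1% FBS, 500 pg/mL TGF-beta final, 18 h; per-cell GFP summed per well; curves fitted and categorized by class.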
* hit, by the source's call; i = inactive; ? = inconclusive; · = no result given. A selection: hits, their analogues and other compounds. The true share with any hit is near 19%. Unless noted, calls follow the shape of the dose curve; as a rule, active = well fitted curve in the direction sought with a large enough effect; inconclusive = small, poorly fitted or top-dose-only effect, or another doubt; inactive = no such curve, though single readings can be large; an effect the other way counts as inactive or inconclusive.

SMILES	DT40 TDP1 no CPT	HepG2 viability	IL-1B inflam inh	DT40 TDP1 CPT	S-ASM inh	TGFb inhibitor
CCN(CC)c1ccc(NC(=O)C2CCCN(S(=O)(=O)c3ccc4c(c3)oc(=O)n4C)C2)c(C)c1 (stereo unspecified)	10µM*	-7%	·	21µM*	·	1%
COc1ccc(OC)c(C2CC(=O)NC(SC)=C2C#N)c1 (stereo unspecified)	1%	-23%	-1	-18%	0%	-1%
CC1CCCCN1CCCNC(=O)C1CCCN(c2ncnc3c2nc2n3CCCCC2)C1 (stereo unspecified)	-9%	0%	1	1%	0%	19%
Cn1c(=O)c2c(SCC(=O)NCc3ccco3)nc(-c3ccccc3F)nc2n(C)c1=O	-13%	4%	·	-8%	·	26%
COc1cc([N+](=O)[O-])cc(/C=N/NC(=O)c2cc(-c3ccccc3)nc3ccccc23)c1O	23µM*	-59%	56	21µM*	-19%	?
CCOc1ccc(S(=O)(=O)N2CCCC(C(=O)NCc3cccnc3)C2)cc1Cl (stereo unspecified)	?	-48%	-2	?	2%	-30%
CCOC(=O)Nc1cc(=O)c2ccccc2o1	13µM*	5%	23	8.2µM*	2%	5%
Cc1[nH]c2ccccc2c1C(=O)CN1CCC(C)CC1	-27%	-20%	6	-1%	1%	-7%
CSc1ccc(CCNC(=O)CCc2c(C)nc3c(c(C)nn3-c3ccc(C)c(C)c3)c2C)cc1	2%	4%	·	-4%	·	?
CC1=CC(=O)O[C@@H]1[C@@]1(C)C[C@H]2OC(=O)C[C@H]3[C@@H](C)C(=O)C(O)=C1[C@@]23CO	5%	0%	10	5%	2%	25%
COc1ccc(CCNC(=O)Cn2c(=O)n(-c3ccc(C)c(C)c3)c(=O)c3c(C)c(C)sc32)cc1OC	-25%	-2%	·	-25%	·	?
O=C(NCCc1nc2ccccc2n1CCOc1ccc2ccccc2c1)C1CCCCC1	?	-12%	·	?	·	?
Cc1[nH]n(-c2ccccc2)c(=O)c1/C=N/n1c(C)nc2ccccc2c1=O	?	-37%	15	?	4%	1%
Cn1c(N)c(C(C[N+](=O)[O-])c2ccccc2Cl)c(=O)n(C)c1=O (stereo unspecified)	4.6µM*	-2%	8	4.1µM*	-4%	-14%
Cc1cc(-c2ccc(S(=O)(=O)Nc3cccc(C(F)(F)F)c3)s2)on1	?	-25%	·	21µM*	·	-2%
O=C(NC(=S)Nc1ccccc1N1CCCC1)c1cccs1	15µM*	-26%	29	16µM*	0%	-17%
COc1ccc(CNC(=O)C(=O)NCC2CCCN2S(=O)(=O)c2ccccc2)cc1 (stereo unspecified)	?	-2%	-15	?	1%	21%
Cc1cc(C)c(S(=O)(=O)N2CCCCC2CCNC(=O)C(=O)NCc2ccco2)c(C)c1 (stereo unspecified)	16µM*	-8%	?	?	-3%	-24%
CCOC(=O)c1ccc(NC(=S)N(CCCN2CCCC(C)C2)Cc2cccs2)cc1 (stereo unspecified)	26µM*	0%	-81*	?	-1%	3%
COc1ccc(Cc2nc3ccc(C(=O)NCCc4ccncc4)cc3o2)cc1OC	-28%	-1%	0	-28%	0%	-2%
C=CCn1c(SCc2nc3ccccc3c(=O)[nH]2)nc2scc(C3CC3)c2c1=O	16µM*	-31%	14	15µM*	0%	?
CC1CCCCN1C(=O)C1CCN(c2nc(-c3ccccc3)nc3c2CCC3)CC1 (stereo unspecified)	15µM*	-6%	-15	21µM*	-9%	3%
COc1ccc(CC(=O)NO)cc1	?	·	·	-6%	·	·
O=C(C1CC1)N1CCN(c2ccc([N+](=O)[O-])cc2-n2cccc2)CC1	13µM*	-12%	-6	12µM*	-7%	?
O=C(Nc1ccccc1N1CCOCC1)[C@@H]1O[C@H](CO)[C@H](O)[C@H](O)[C@H]1O	-7%	-3%	31	-5%	·	-3%
SMILES	DT40 TDP1 no CPT	HepG2 viability	IL-1B inflam inh	DT40 TDP1 CPT	S-ASM inh	TGFb inhibitor
Cc1cccn2c(=O)c3cc(C(=O)NCCc4ccccc4)c(=N)n(Cc4ccco4)c3nc12	10µM*	-17%	4	21µM*	248%	?
COCCCn1c2nc3ccccc3nc2c2c(=O)n(Cc3ccc(Cl)cc3)cnc21	18µM*	1%	-15	?	88%	0%
COc1ccc(CN2CCCC(CNC(=O)c3ccc(F)cc3)C2)c(C)c1C (stereo unspecified)	?	7.9µM*	-25	-27%	1%	-12%
COc1cc(NC(=O)c2ccccc2)c(OC)cc1NC(=O)CN1CCOCC1	?	17%	?	-20%	-1%	0%
COc1ccc(NC(=O)CSc2nnc(NC(=O)c3ccco3)s2)cc1	12%	2%	-17	-20%	2%	-5%
O=C(NCCc1ccccc1)[C@@H]1CC=C[C@@H]2CCN(Cc3ccccc3)C(=O)[C@@H]21	?	-8%	3	?	-1%	3%
CC(C)c1ccc(CN(C(=O)/C=C/c2ccco2)C2CCS(=O)(=O)C2)cc1 (stereo unspecified)	?	20%	-86*	?	2%	-28%
Cc1ccc(NC(=O)Nc2ccc3c(c2)OCO3)c(OC(F)F)c1	-14%	-19%	i	-1%	4%	1%
CCN(C(=O)c1ccc2c(c1)OCO2)C12CC3CC(CC(C3)C1)C2	23µM*	-48%	5	?	-5%	?
COc1cc(C)c2sc3ccccc3c(=O)c2c1NCCN(C)C	5.8µM*	-125%	·	6.5µM*	·	?
O=S(=O)(Cc1ccc(Cl)cc1)Nc1ccc(Cl)cn1	0%	-3%	16	1%	2%	-2%
O=[N+]([O-])c1cccc(-c2ccc(SCc3ccccn3)nn2)c1	26µM*	0%	?	?	0%	-14%
CCN(CC)c1ccc(/C=C(/C#N)C(=O)NC(C)C)o1	-7%	-2%	26	9%	-11%	103%
